The values that follow come from PubChem BioAssay (NCI).

What all share (experiment): NCI-60 one-dose screen, 48 h (100 = growth as untreated, 0 = no growth, -100 = all killed)
What all share (conditions): 10 µM unless noted

Experiment [1] has as its system DU-145 prostate.
For experiment [2], the system named is K-562 leukemia.
In experiment [3] the test system is MALME-3M melanoma.
In experiment [4] the test system is MDA-MB-231 breast.
Experiment [5] deals with RXF 393 renal.
The subject of experiment [6] is SF-268 CNS.
The subject of experiment [7] is SF-295 CNS.
Experiment [8] concerns SF-539 CNS.
Experiment [9] deals with UACC-257 melanoma.
Experiment [10] has as its system M14 melanoma.

The panel holds about 83,000 compounds, 20% with a hit somewhere; the sample as a whole holds those more often.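 Plates (96-well) were seeded with cells, treated with compound at one concentration, and incubated for 48 hours before percent growth was determined.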 Values without a mark were called inactive. Calls of active or inactive are those of the source. How the source made its calls: active means growth percent below 10; inactive means the rest.

As to `CCOc1ccc(/C=C/[N+](=O)[O-])cc1`, the growth in [1] is 99.3%; in experiment [2], 69%; in [3], 106%; in [4], 92.8%; in experiment [5] it was 16.9%; in experiment [6], 98.9%. In addition, the growth is 82.5% in experiment [7], 39% in [8], 85.5% in experiment [9] and 54.5% in experiment [10].

In the case of `CC1=C(CN)C2=C(C)C3(CC3)[C@@](C)(O)C(=O)C2=C1`, the growth in experiment [1] was 48.5%; in experiment [2] it was 111%; in experiment [3], 96.2%; in experiment [4], 95.2%; in experiment [5] it was 91.6%; in experiment [6] it was 72.1%. Moreover, the growth in experiment [7] was 78.9%; in experiment [8], 94.8%; in experiment [9], 87.2%; in [10], 96.1%.

In the case of `Cn1cc(-c2csc(-c3cn(CCN4CCOCC4)c4ccc(F)cc34)n2)c2cccnc21`, the growth is 40.1% in [1]; 9.34% (active) in experiment [2]; 53% in [3]; 35.1% in experiment [4]; 71% in [5]; 41.7% in experiment [6]. Also, the growth was 29.2% in experiment [7], 61.5% in experiment [8], 71% in experiment [9] and 8.08% (active) in experiment [10].

Consider `CC[C@H](C)[C@@H]([C@@H](CC(=O)N1CCC[C@H]1[C@H](OC)[C@@H](C)C(=O)N[C@H](C)[C@@H](O)c1ccccc1)OC)N(C)C(=O)[C@@H](NC(=O)[C@@H](NC)C(C)C)C(C)C`, for which the growth was 10.5% in experiment [1]; 11% in experiment [2]; 55.6% in experiment [3]; 16.9% in experiment [4]; 46% in [5]; 39% in experiment [6]. The growth in experiment [7] is 10.8%; in [8], -13.9% (active); in [9], 65.7%; in experiment [10] it was 1.24% (active).

For the molecule `Cc1cc(N(CCCl)CCCl)ccc1C=Nc1ccc(-c2csc(Cc3ccccc3)n2)cc1`, the growth in [1] is 57.1%; in experiment [2] it was 56.8%; in experiment [3], 70.8%; in experiment [4] it was 83.3%; in experiment [5], 83.8%; in [6], 65.6%. In addition, the growth in experiment [7] is 13.4%; in experiment [8] it was 49.3%; in experiment [9], 46.2%; in [10], 79.8%.

For `O=C1CNC(c2ccccc2)c2cc(Cl)ccc2N1` (stereo not given), the growth in experiment [1] was 100%; in [2] it was 93.8%; in experiment [3], 90.6%; in [4], 94.9%; in experiment [5], 99.2%; in experiment [6] it was 98.7%. Also, the growth was 103% in [7], 104% in experiment [8], 94.9% in [9] and 99.4% in [10].

Take `COc1cc([C@@H]2c3cc4c(cc3[C@H](OC(C)=O)[C@H]3COC(=O)[C@H]23)OCO4)cc(OC)c1OC`: the growth was 1.84% (active) in experiment [1]; 9.74% (active) in experiment [2]; 68.9% in [3]; 23.7% in experiment [4]; 54.9% in experiment [5]; 37% in experiment [6]. Moreover, the growth in experiment [7] is 10.6%; in experiment [8], -11% (active); in experiment [9] it was 75.9%; in experiment [10] it was 6.87% (active).

As to `CN1CC(=O)N(O)C1(C)c1cccnc1` (stereo not given), the growth in [1] is 115%; in [2], 99.4%; in experiment [3], 102%; in experiment [4], 113%; in [5], 106%; in experiment [6], 106%. Further, the growth was 96.4% in experiment [7], 98.3% in [8], 98.9% in [9] and 105% in [10].

As to `C/C1=C/C(=O)O[C@@H]2C[C@@H](CC[C@H](C)/C=C\C=C\CC1)O[C@@](O)([C@@H]1CSC(=O)N1CO)C2`, the growth was 22.9% in [1]; 22.2% in experiment [2]; 14% in experiment [3]; 13.7% in experiment [4]; -35.4% (active) in [5]; -37.7% (active) in [6]. Also, the growth in [7] was 13.5%; in experiment [8], -3.61% (active); in experiment [9], 13.9%; in experiment [10], 34.5%.

Regarding `CN(C)C1C(=O)C(C(N)=O)=C(O)C2(O)C(=O)C3=C(O)c4c(O)cccc4C(C)(O)C3CC12.[Cl][Sb]([Cl])[Cl]` (stereo not given), the growth in experiment [1] is 60%; in experiment [2], 22.9%; in [3] it was -21.2% (active); in experiment [4] it was 79.1%; in experiment [5], 59.2%; in experiment [6], 29.7%. For the same molecule, the growth in experiment [7] was -3.24% (active); in experiment [8], 20.9%; in experiment [9], 30.1%; in experiment [10], 37%.

For the molecule `COc1cc2c(cc1OCc1ccccc1)C(CC(C)C)=[N+](C)CC2`, the growth is 93.6% in experiment [1]; 67.2% in [2]; 85% in [3]; 93% in experiment [4]; 93.9% in experiment [5]; 67.5% in [6]. Also, the growth was 68.2% in [7], 76.7% in experiment [8], 50% in experiment [9] and 99.1% in [10].

For `C=CC[n+]1ccc(-c2cc[n+](CC=C)cc2)cc1`, the growth in [1] was 107%; in experiment [2], 99.4%; in [3] it was 34.1%; in experiment [4], 120%; in experiment [5], 99.8%; in experiment [6], 102%. Besides, the growth in experiment [7] is 101%; in experiment [8] it was 101%; in [9], 96.9%; in [10] it was 109%.

On to `CC(=O)O[C@H](C[C@H](C(C)C)N(C)C(=O)[C@@H](NC(=O)[C@H]1CCCN1C)C(C)C)c1nc(C(=O)N[C@@H](Cc2ccccc2)C[C@H](C)C(=O)O)c(C)s1`, for which the growth in [1] is 15.3%; in experiment [2] it was 9.54% (active); in [3] it was 53.9%; in experiment [4], 15.1%; in [5], 61.6%; in experiment [6] it was 29.9%. In addition, the growth in experiment [7] is 11%; in experiment [8], -3.18% (active); in experiment [9] it was 38.2%; in experiment [10] it was 4.87% (active).

On to `O=C(CC1(O)C(=O)N(Cc2ccccc2)c2ccc(Cl)cc21)c1ccc(C(=O)NCC2CCC3(CC2)OOC2(CCCCC2)OO3)cc1` (stereo not given), for which the growth is -97.6% (active) in [1]; -49% (active) in experiment [2]; -70.3% (active) in experiment [3]; -74.9% (active) in experiment [4]; -80.5% (active) in experiment [5]; -49.6% (active) in experiment [6]. The growth was -8.3% (active) in experiment [7], -81.1% (active) in [8], 26.4% in experiment [9] and 25.5% in [10].

Take `CC[C@H](C)[C@H](NC(=O)C12C3C4C1C1C2C3C41NC)C(=O)N(C)[C@H](C[C@@H](OC(C)=O)c1nc(C(=O)N[C@@H](Cc2ccccc2)C[C@H](C)C(=O)OC)cs1)C(C)C` (stereo not given in full): the growth was 7.38% (active) in [1]; 9.19% (active) in experiment [2]; 50.1% in experiment [3]; 29.1% in [4]; 39.4% in experiment [5]; 30% in experiment [6]. In addition, the growth in experiment [7] is 19.4%; in experiment [8] it was -5.82% (active); in experiment [9] it was 42.1%; in experiment [10], -14.4% (active).

On to `CC(=O)O[C@H](C[C@H](C(C)C)N(C)C(=O)[C@@H](NC(=O)[C@H]1CCCCN1C)C(C)C)c1nc(C(=O)NC2CCC(C(=O)O)CC2)cs1` (stereo not given in full), for which the growth in experiment [1] is 41.1%; in experiment [2], 22.8%; in [3], 61.8%; in [4], 64.1%; in experiment [5] it was 44.1%; in experiment [6] it was 48.2%. Moreover, the growth in experiment [7] is 35.1%; in experiment [8] it was 27.5%; in experiment [9], 50%; in [10], 41.5%.

With `CC(C)OC(=O)[C@H](C)NP(=O)(Oc1ccccc1)C1CCCN(O)C1=O` (stereo not given in full), the growth in experiment [1] is 98.1%; in experiment [2] it was 94.2%; in experiment [3] it was 43.6%; in experiment [4] it was 92.3%; in experiment [5], 57.2%; in [6], 93.9%. Besides, the growth is 95.6% in [7], 87.7% in experiment [8], 93.8% in [9] and 66.5% in [10].

As to `CN[C@]1(c2ccccc2Cl)CCCC[C@H]1NCCCN1CCN(C)CC1`, the growth in experiment [1] is 108%; in experiment [2], 90.3%; in experiment [3] it was 104%; in [4] it was 94.2%; in experiment [5] it was 97.4%; in experiment [6], 94.1%. For the same molecule, the growth in experiment [7] was 102%; in experiment [8], 94.8%; in experiment [9], 102%; in experiment [10] it was 98.9%.

Take `NC1CC2CCCCC2CC1(O)c1ccccc1` (stereo not given): the growth in experiment [1] is 103%; in experiment [2] it was 92.4%; in experiment [3], 96.1%; in [4], 99.8%; in experiment [5], 101%; in experiment [6], 102%. In addition, the growth was 114% in experiment [7], 99.1% in experiment [8], 98% in [9] and 100% in experiment [10].

Take `CCOP1(=O)CC(C)=C(Cl)C(P(=O)(OCC)OCC)C1` (stereo not given): the growth is 109% in experiment [1]; 110% in [2]; 118% in experiment [3]; 87.6% in experiment [4]; 74.5% in experiment [5]; 107% in experiment [6]. In addition, the growth is 103% in experiment [7], 113% in experiment [8], 76.9% in [9] and 74.3% in [10].

With `C/C(=C\c1ccn(-c2ccccc2N)n1)[C@@H]1C[C@@H]2O[C@]2(C)CCC[C@H](C)[C@H](O)[C@@H](C)C(=O)C(C)(C)[C@@H](O)CC(=O)O1`, the growth in [1] is -17.8% (active); in [2], 14.6%; in [3] it was 41.7%; in experiment [4], 21.9%; in [5], -3.76% (active); in experiment [6], 30.3%. In addition, the growth is 13.8% in experiment [7], -12% (active) in experiment [8], 62.3% in experiment [9] and 2.49% (active) in experiment [10].

Consider `CC[C@]12C=CCN3CC[C@@]4(c5ccc(OC)cc5N(C)[C@H]4[C@@](O)(C(=O)OC)[C@@H]1OC(=O)CCCC[P+](c1ccccc1)(c1ccccc1)c1ccccc1)[C@@H]32`, for which the growth in [1] is 14.7%; in experiment [2], 21.7%; in experiment [3], -35.8% (active); in experiment [4], -2.41% (active); in experiment [5] it was -13.3% (active); in [6], 16.2%. Besides, the growth in experiment [7] is 58.1%; in experiment [8] it was 19%; in experiment [9], 2.15% (active); in experiment [10], 29.4%.

As for `N#C[Se]CCN1C(=O)c2ccccc2C1=O`, the growth was 35.1% in [1]; 26.1% in experiment [2]; 17.7% in [3]; 55.9% in experiment [4]; -9.88% (active) in [5]; 20.2% in experiment [6]. For the same molecule, the growth is 6.62% (active) in [7], 33.4% in experiment [8], 7.13% (active) in experiment [9] and 25.5% in experiment [10].

Regarding `CN(C)CCCOc1ccc2c(c1)c(C(=O)C(=O)NCCO)cn2Cc1ccccc1`, the growth was 106% in experiment [1]; 106% in experiment [2]; 97.1% in experiment [3]; 104% in experiment [4]; 89.1% in experiment [5]; 97.7% in experiment [6]. The growth is 103% in [7], 103% in experiment [8], 102% in [9] and 101% in experiment [10].

Take `CC1[C@H](C)OC(=O)CC(O)CC(O)CC(O)CCC(O)C(O)C[C@]2(O)CC(O)C(C(=O)O)C(CC(OC3O[C@H](C)[C@@H](O)[C@H](N)[C@@H]3O)/C=C/C=C/C=C/C=C/CC/C=C/C=C/[C@H](C)[C@H]1O)O2` (stereo not given in full): the growth in experiment [1] is 96.7%; in experiment [2], 111%; in experiment [3] it was 99.3%; in experiment [4], 92.9%; in experiment [5] it was 107%; in experiment [6], 109%. The growth in experiment [7] is 102%; in experiment [8], 96.1%; in experiment [9], 101%; in experiment [10], 98.6%.
